Measurements: PubChem BioAssay (NCATS)
Records with an inconclusive call do not appear. Active and inactive are the calls of the source. The call rests on the fitted dose curve; in most records, active means well fitted curve in the direction sought with a large enough effect; inconclusive means small, poorly fitted or top-dose-only effect, or another doubt; inactive means no such curve, though single readings can be large; an effect the other way counts as inactive or inconclusive.

Experiments:
[1] = qHTS of pediatric cancer cell lines to identify multiple opportunities for drug repurposing: Primary screen for Rh41 cells (AID 1347108); conditions: Rh41 rhabdomyosarcoma viability, CellTiter-Glo luminescence, 48 h; series mostly up to 46 µM; further: nearly all actives have a fitted effect of over 70% in size
Method in brief: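 ATP-based luminescence (CellTiter-Glo) quantifies viability after a 48-hour exposure. Compounds are dosed across 8 or 11 final concentrations; DMSO and 2.3 µM bortezomib serve as controls.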

[2] = qHTS of pediatric cancer cell lines to identify multiple opportunities for drug repurposing: Confirmatory screen for A673 cells (AID 1347110); conditions: A673 Ewing sarcoma cell viability; series mostly up to 45.9 µM; further: nearly all actives have a fitted effect of over 65% in size
Method in brief: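 A673 cells at 500-1,000 cells/well were dosed 5 h after plating, in dilution series up to 46 uM final; primary runs used 8 or 11 points and confirmatory runs used 11 points. Viability was read by CellTiter-Glo luminescence after 48 h, against DMSO and 2.3 uM bortezomib controls.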

[3] = qHTS of pediatric cancer cell lines to identify multiple opportunities for drug repurposing: Confirmatory screen for SK-N-MC cells (AID 1347111); conditions: SK-N-MC cell viability; series mostly up to 45.9 µM;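 further: cells exposed to compound for 48 h before the readout; nearly all actives have a fitted effect of over 70% in size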
Method in brief: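 SK-N-MC cells at 500-1,000 cells/well in growth media were pre-incubated 5 h, then exposed to compounds at 11-point dilutions for 48 h at 37 degrees C, 5% CO2. Viability was read as CellTiter-Glo luminescence.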

[4] = qHTS of pediatric cancer cell lines to identify multiple opportunities for drug repurposing: Confirmatory screen for LAN-5 cells (AID 1347113); conditions: LAN-5 neuroblastoma cell viability; series mostly up to 45.9 µM; further: nearly all actives have a fitted effect of over 65% in size
Method in brief: (§1)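 Viability after 48 h compound treatment at 37C, 500-1,000 cells/well, read as ATP luminescence with CellTiter-Glo. Primary screens used 11-point (MIPE, 0.78 nM-46 µM) or 8-point (NPC, 0.59 nM-46 µM) final concentrations; follow-up screens used 11-point dilutions.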

[5] = qHTS of pediatric cancer cell lines to identify multiple opportunities for drug repurposing: Confirmatory screen for DAOY cells (AID 1347114); conditions: DAOY medulloblastoma cells viability, cytotoxicity qHTS; series mostly up to 45.9 µM; further: nearly all actives have a fitted effect of over 65% in size
Method in brief: (§2)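 Viability measured as metabolically active cells via CellTiter-Glo luminescence following 48 hours of compound exposure, 11-point dilutions in confirmatory testing. 500-1,000 cells/well plated 5 hours before dosing; controls were DMSO and 2.3 µM bortezomib.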

[6] = qHTS of pediatric cancer cell lines to identify multiple opportunities for drug repurposing: Confirmatory screen for NB-EBc1 cells (AID 1347115); conditions: NB-EBc1 neuroblastoma cells, viability (cytotoxicity); series mostly up to 45.9 µM; further: nearly all actives have a fitted effect of over 45% in size
Method in brief: as §1

[7] = qHTS of pediatric cancer cell lines to identify multiple opportunities for drug repurposing: Confirmatory screen for SJ-GBM2 cells (AID 1347116); conditions: SJ-GBM2 glioblastoma cells, viability; series mostly up to 45.9 µM; further: nearly all actives have a fitted effect of over 60% in size
Method in brief: as §2

[8] = qHTS of pediatric cancer cell lines to identify multiple opportunities for drug repurposing: Confirmatory screen for BT-37 cells (AID 1347117); conditions: BT-37 pediatric cancer cells, viability; series mostly up to 45.9 µM; further: nearly all actives have a fitted effect of over 55% in size
Method in brief: as §1

[9] = qHTS of pediatric cancer cell lines to identify multiple opportunities for drug repurposing: Confirmatory screen for TC32 cells (AID 1347118); conditions: TC32 Ewing sarcoma cells viability qHTS; series mostly up to 45.9 µM; further: nearly all actives have a fitted effect of over 65% in size
Method in brief: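 qHTS, TC32, 48 h drug treatment, CellTiter-Glo luminescence as a proxy for metabolically active cells; primary top concentration 46 µM (MIPE 11-pt, NPC 8-pt); confirmatory 11-pt.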

[10] = qHTS of pediatric cancer cell lines to identify multiple opportunities for drug repurposing: Confirmatory screen for MG 63 (6-TG R) cells (AID 1347119); conditions: MG-63 (6-TG resistant) osteosarcoma viability; series mostly up to 45.9 µM; further: nearly all actives have a fitted effect of over 55% in size
Method in brief: as §1
Potency means the concentration at half of the fitted maximal effect.

## CC[C@H](O)C(C[C@H](C)N(C)C)(c1ccccc1)c1ccccc1
[1]
  Potency: 44100 nM (active)

## Cc1ccc([N+](=O)[O-])[c]2c1[O][Hg]2
[1]
  Potency: 668 nM (active)
[2]
  Potency: 737 nM (active)
[3]
  Potency: 233 nM (active)
[4]
  Potency: 2930 nM (active)
[5]
  Potency: 5220 nM (active)
[6]
  Potency: 2930 nM (active)
[7]
  Potency: 4140 nM (active)
[8]
  Potency: 1470 nM (active)
[9]
  Potency: 261 nM (active)
[10]
  Potency: 5220 nM (active)

## C[N+](C)(C)CCOC(=O)C(O)(c1ccccc1)c1ccccc1
[1]
  Potency: inactive

## CC1Sc2c(C(=O)O)c(=O)c3cc(F)c(N4CCNCC4)cc3n21 (stereo not given)
[1]
  Potency: inactive
[3]
  Potency: 14700 nM (active)
[4]
  Potency: inactive
[6]
  Potency: inactive
[8]
  Potency: inactive
[9]
  Potency: 18500 nM (active)

## COP(=O)(OC)OC=C(Cl)Cl
[1]
  Potency: inactive

## C#C[C@]1(O)C=C[C@H]2[C@@H]3CCC4=CC(=O)CC[C@@H]4[C@H]3CC[C@@]21CC
[1]
  Potency: inactive
